Molecules are shown by their SMILES. About 1,700 (3.3%) of roughly 52,000 compounds were called active. No stated cut-off is given here; in the data, active means survival mostly below about 52% (no sharp cut-off); inactive means mostly above about 56%. Many of the other results were omitted from the sample, so actives are more common in it than they were.

The text below walks through data of PubChem BioAssay AID463173 (ICCB-Longwood Screening Facility, Harvard Medical School, 2010).

In this test the test system is Wild type. Put plainly: growth inhibition of S. aureus wild type versus tarO mutant, primary screen, teichoic acid synthesis inhibitors, RN4220, OD600 (AID 463173). The note with it: S. aureus RN4220 wild type/DeltatarO growth, OD600, 18 h, active compounds read low, screened at 18.75 µg/mL (by protocol).
For `Cc1ccc(-c2cnc(NCc3c(F)cccc3Cl)n2C)cc1`, the survival was -12% (active).
The figure for `CCOC(=O)CSc1nc2cc3c(cc2c(=O)n1CCCCCC(=O)NCc1ccc2c(c1)OCO2)OCO3` is 81% (inactive).
Consider `CNC(=O)c1c(NC(=O)c2ccc(S(=O)(=O)N3CCCC(C)C3)cc2)sc2c1CCC2` (stereo not drawn), for which the survival is 101% (inactive).
Then `COC(=O)c1cc(S(=O)(=O)N2CCN(c3cc(Cl)ccc3C)CC2)c[nH]1`, with 8% (active).
Then `CCCCN(CCCC)CCNC(=O)c1cn(CC)c2ccc(S(=O)(=O)N3CCc4ccccc4C3)cc2c1=O`, with 84% (inactive); and `CCc1ccc(NC(=O)C(CC)n2nnc(C(=O)OC)c2C(=O)OC)cc1` (stereo not drawn), with -1% (active); and `CCOc1ccc(Cn2c(=O)sc3ccccc32)cc1`, with 72% (inactive).
Then `CCn1cc2nc(SCc3c(F)cccc3Cl)n(CCc3ccccc3)c(=O)c2n1`, with 64% (inactive); and `CCN(CC)S(=O)(=O)c1ccc2c(c1)N(CC(=O)NCc1ccccc1)C(=O)C1CCCCN21` (stereo not drawn), with 102% (inactive).
Turning to `COc1ccccc1-c1cc2nc(C)c(CCC(=O)NCc3cccc(Cl)c3)c(C)n2n1`, the survival was 112% (inactive).
The figure for `O=C(c1ccc2c(c1)N(Cc1ccccc1F)C(=O)c1ccccc1S2=O)N1CCCCC1` (stereo not drawn) is 89% (inactive); for `Cc1ccc(Cl)cc1N1CCN(C(=O)CCS(=O)(=O)c2cc(Br)cc3c2N(C(=O)C2CC2)CC3)CC1` it is 80% (inactive).
The figure for `COC(=O)C1(c2ccccc2)NC(c2ccc(O)cc2)C2C(=O)N(c3ccc4c(c3)OCCO4)C(=O)C21` (stereo not drawn) is 106% (inactive).
Regarding `CC1=C(C(=O)NCc2cccc(F)c2)C2(CCCCCC2)OC1=O`, the survival was 65% (inactive).
Then `COc1cccc(NC(=O)Cn2cc(C(=O)C3CCCCC3)c3ccccc32)c1`, with 73% (inactive); and `CCCCc1ccc(NC(=O)CSc2nc3ccccc3nc2N2CCCCC2)cc1`, with 41% (inactive); and `COCc1c(Br)c(C)nc2sc3c(=O)n(-c4cccc(Br)c4)nnc3c12`, with 87% (inactive).
The figure for `CCOc1ccccc1N(C)C(=O)Cn1cnc2onc(-c3ccc(F)cc3)c2c1=O` is 90% (inactive); for `Cc1ccc(-n2c(SCC(=O)Nc3cccc(Cl)c3)nc3n[nH]c(C)c3c2=N)cc1` it is 85% (inactive).
For the compound `CCOCCCNC(=O)c1cnc2sc(N3CCCCCC3)nn2c1=O`, the survival is 68% (inactive).
The figure for `Cc1cc(NC(c2nnc(-c3ccccc3)o2)c2ccccc2F)ccc1Br` (stereo not drawn) is 9% (active); for `Cc1cccn2c(=O)c(C(=O)N3CCN(c4ccc(Cl)cc4)CC3)cnc12` it is 87% (inactive); for `COc1ccc2c(c1)c1c(c(=O)n(-c3ccc(F)c(Cl)c3)c(=O)n1Cc1cccc(C)c1)n2C` it is 71% (inactive).
Then `Cc1ccc(CSc2nnc(-c3ccc(O)cc3)o2)cc1`, with 108% (inactive); and `Cc1ccc(-c2nc(S(=O)(=O)c3ccc(C)cc3)c(N3CCCCC3)o2)cc1`, with 0% (active).
On to `O=C(Nc1ccc(C(F)(F)F)cc1)C(Cc1ccccc1)n1cccc1` (stereo not drawn), for which the survival is -2% (active).
The figure for `Cc1ccc(NC(=O)Cn2c(=O)n(Cc3ccco3)c(=O)c3ccc(C(=O)NC4CCCC4)cc32)c(C)c1` is 87% (inactive); for `Cc1cccc(-c2nc(Cn3c(=O)cc(-c4ccccc4)c4c(C)nn(C)c43)c(C)o2)c1` it is -6% (active).
`CCN(CC)S(=O)(=O)c1ccc2c(c1)N(CC(=O)Nc1cccc(C)c1C)C(=O)C1CCCN21` (stereo not drawn): the survival is -4% (active).
With `CCn1nnc2cc(C(=O)Nc3ccc(C)c(Cl)c3)ccc21`, the survival was 53% (inactive).
Then `CCOc1ccc(-c2oc3cc(Cl)ccc3c(=O)c2O)cc1OC`, with 103% (inactive); and `COCCCNC(=O)c1ccc2c(c1)N(Cc1ccccc1)C(=O)c1ccccc1S2`, with 75% (inactive); and `O=C(Nc1ccccc1)c1cn(-c2ccccc2)nc1-c1ccccc1`, with 86% (inactive).
Then `Cc1cc2c(cc1S(=O)(=O)NCc1ccc(F)cc1)n(C)c(=O)c(=O)n2C`, with 85% (inactive); and `CCC(=O)Nc1ccc(CC)cc1-c1nc2ccccc2n(CC(=O)c2ccc(OC)cc2)c1=O`, with 74% (inactive); and `Cc1ccc(-c2nn(-c3ccc(F)cc3F)c3c2cnc2ccc(F)cc23)cc1`, with 65% (inactive).
The figure for `COc1ccc(-c2cc(C(F)(F)F)nc(NCc3ccccc3)n2)cc1` is -5% (active).
Regarding `CC(=O)N1CCc2c(sc3c2c(=O)n(-c2ccccc2)c(=O)n3CC(=O)Nc2cccc(C)c2)C1`, the survival is 91% (inactive).
With `Cc1cc(C)cc(-n2c(SCC(=O)N3CCCCC3)nc3c([nH]c4ccccc43)c2=O)c1`, the survival is 78% (inactive).
Regarding `CCCN(C(=O)c1cc2c(s1)-c1ccccc1OC2)c1ccccc1F`, the survival was -2% (active).
The figure for `CSc1ccc(CCNC(=O)c2ccc3c(c2)c(C)c(C)n3Cc2ccc(F)cc2)cc1` is 70% (inactive); for `O=C(CCn1c(=O)c2ccccc2n(Cc2cccc(Cl)c2)c1=O)NCCc1ccccc1` it is 74% (inactive); for `CC(C)(C)OC(=O)N1CCC(c2c(C(=O)NCc3ccccn3)cnn2-c2ccccc2)CC1` it is 73% (inactive).
The figure for `O=S(=O)(Nc1ccc(-c2ccc(N3CCCC3)nn2)cc1)c1ccc(C(F)(F)F)cc1` is 64% (inactive).
The figure for `CCOC(=O)c1cnc2c(C)c(Cl)ccc2c1NCCc1ccccc1` is -3% (active); for `CCCn1c(-c2cccc(Br)c2)nc2ccccc21` it is 3% (active); for `COc1ccc(CCNC(=O)c2ccc3nc(Cc4ccccc4)oc3c2)cc1OC` it is 124% (inactive).
Turning to `COc1ccccc1C(=O)Nc1cc(-c2ccc(C)cc2)no1`, the survival was 73% (inactive).
Then `CCOC(=O)c1ccccc1Nc1cc(C)nc2nc(-c3ccco3)nn12`, with 133% (inactive); and `CCc1ccccc1NS(=O)(=O)c1ccc2[nH]cc(C(=O)NC3CCCC3)c(=O)c2c1`, with 42% (inactive).
Then `Nc1nc2nc(-c3ccc(Cl)cc3)cc(C(F)(F)F)n2n1`, with 144% (inactive).
Then `CCCc1ccc(OC(C)c2nc(-c3ccc(-n4cccc4)cc3)no2)cc1` (stereo not drawn), with 56% (inactive); and `Cc1c(-c2cccc(NC(=O)C(C)(C)C)c2)nc2ncccn12`, with 71% (inactive); and `CC1CCN(S(=O)(=O)c2ccc3c(c2)oc(=O)n3CC(=O)O)CC1`, with -3% (active).
On to `CC(C)c1ccc(NC(=O)CSC2=Nc3ccccc3C3=NC(CC(=O)NCc4ccc(F)cc4)C(=O)N23)cc1` (stereo not drawn), for which the survival is 73% (inactive).
The figure for `NC(=S)N/N=C/c1ccc(Sc2cccc3cccnc23)o1` is 115% (inactive); for `Cc1ccc(N(C)S(=O)(=O)c2c(-c3ccccc3)csc2C(=O)O)cc1` it is 61% (inactive); for `COc1ccc(OC)c(NC(=O)c2nc(SCc3ccc(F)cc3)ncc2Cl)c1` it is 100% (inactive).
The figure for `CCc1ccccc1N(C)C(=O)C1CCCN(c2ncnc3c2nc2n3CCCCC2)C1` (stereo not drawn) is 75% (inactive); for `CCCn1cc(S(=O)(=O)c2ccccc2)c(=O)c2cc(F)c(N3CCCC(C)C3)cc21` (stereo not drawn) it is 71% (inactive).
Then `COc1ccc(-c2nc3ccccc3o2)cc1NC(=O)C(C)(C)Oc1ccc(Br)cc1`, with 0% (active); and `COc1ccc(CNc2nc(-c3ccc(Cl)cc3)nn2S(=O)(=O)c2ccc(C)cc2)cc1`, with 64% (inactive).
Regarding `FC(F)(F)Sc1ccc2noc(-c3ccccc3)c2c1`, the survival was 115% (inactive).
Then `COc1ccc(CCNC(=O)CN2C(=O)COc3ccc(C)cc32)cc1OC`, with 71% (inactive); and `Cc1ccc(N2CCN(C(=O)c3c(C)oc4ncnc(N5CCOCC5)c34)CC2)c(C)c1`, with 83% (inactive); and `CCCCC(=O)N1c2ccccc2C(C)(c2ccccc2)CC1(C)C` (stereo not drawn), with -2% (active).
Then `Cc1ccc(-n2nc(C)c3nc(CCC(=O)Nc4cccc(F)c4)c(=O)n(C)c32)cc1`, with -6% (active); and `C=Cc1ccc(CN2C(=O)N(c3cccc(Cl)c3)S(=O)(=O)c3ccccc32)cc1`, with 57% (inactive); and `Cc1c(CNC2CCCCCC2)c(C(=O)O)c(C)n1Cc1ccc(F)cc1`, with 98% (inactive).
Turning to `CCC(=O)C1=C(c2ccc(OC)c(OC)c2)N(C(=O)CC)n2c(CC)nnc2S1`, the survival was 55% (inactive).
For the compound `CS(=O)(=O)c1ccc(-c2nn[nH]n2)cc1`, the survival was 103% (inactive).
The figure for `O=C(NCCCN1CCN(c2ccc(F)cc2)CC1)Nc1ccc(Cl)cc1` is 64% (inactive).
In the case of `CCC(C)(C)NC(=O)C1CCN(S(=O)(=O)c2ccc3c(c2)CCCN3C(C)=O)CC1`, the survival was 71% (inactive).
As to `COc1ccc(-c2nc(SCC(=O)Nc3ccc4c(c3)OCCO4)c(-c3ccc(F)cc3)[nH]2)cc1OC`, the survival was 62% (inactive).
The figure for `Cc1ccc(C)c(Cn2c(=O)cc(C)c3c(C)nn(C)c32)c1` is 63% (inactive).
The figure for `COc1ccc(NC(=O)c2cccn2-c2nnc(N3CCCCC3)s2)c(OC)c1` is 73% (inactive); for `Cc1nn(-c2ccccc2)c(-n2cccc2)c1C(=O)NCCc1ccc(Cl)cc1` it is 2% (active); for `COc1ccc(NC(=O)Cn2cnc3ccc(S(=O)(=O)N4CCC(C)CC4)cc3c2=O)cc1Cl` it is 158% (inactive).
The figure for `COCCNC(=O)c1sc2ncccc2c1-n1c(C)ccc1C` is 88% (inactive).
Turning to `Cc1c2cnn(-c3ccccc3)c(=O)c2c(C)n1C(C)C(=O)NCc1cccc(Br)c1` (stereo not drawn), the survival is 71% (inactive).
Turning to `CCN(CC)C(=O)Cn1c(=O)cc(C)c2c(C)nn(-c3cccc(Cl)c3C)c21`, the survival was 85% (inactive).
Then `CCOC(=O)c1c(SCC(=O)Nc2nc3ccc(C)cc3s2)nc(=O)[nH]c1C`, with 81% (inactive); and `Cc1cccc(C)c1-n1ncc(C(=O)NCCN2CCOCC2)c1C1CCN(C(=O)OC(C)(C)C)CC1`, with 75% (inactive); and `Cc1nc2nc(SCC(=O)NCc3ccccc3)nn2c(C)c1Cc1ccccc1`, with 0% (active).
Then `O=C(CS(=O)(=O)c1cccc2nsnc12)N1CCN(c2ccccc2F)CC1`, with 94% (inactive); and `Cc1cccc(CN2CCN(CC(=O)Nc3c(C)cccc3C)S2(=O)=O)c1`, with 134% (inactive).
Then `CCOc1ccc(CCNC(=O)CSCc2nc(-c3cccc(C)c3)oc2C)cc1OCC`, with 80% (inactive); and `O=C(Cn1c(=O)n(Cc2ccc(C(=O)NCc3ccc4c(c3)OCO4)cc2)c(=O)c2ccccc21)Nc1ccc(F)cc1F`, with 111% (inactive).
